Source: PubChem (National Center for Advancing Translational Sciences (NCATS))
HepG2 tox = HepG2 cytotoxicity, counter-screen for TGF-b inhibitors | HepG2 CAGA-GFP viability, ATP luminescence, 18 h | Potency, µM (doses to about 46.1 µM), inactives show at the highest dose activity change, negative = cytotoxicity, most hits filed as cytotoxic | 410,000 compounds, 0.76% hits | AID 588856; note: potency is the fitted concentration of half-maximal effect
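HepG2 CAGA-GFP cells (1000/well, DMEM with 1% FBS) received compound, then TGF-beta at 500 pg/mL final, and were incubated 18 hours at 37 degrees C. Viability was read by CellTiter-Glo luminescence. Media-only wells were set as complete cell-killing and DMSO as no toxicity.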
TDP1 cell CPT = DT40-hTDP1 cell growth loss with CPT; 420,000 compounds, 12% hits; Potency, µM (doses to about 46.2 µM), inactives show at the highest dose activity change, negative = growth inhibition, most hits filed as inhibitors; chicken DT40 Tdp1-/-;hTDP1 cells + 20 nM CPT, ATP luminescence, 48 h; note: potency is the fitted concentration of half-maximal effect; % is set by controls: 0 for no effect and ±100 for the full control effect; nearly all actives have a fitted effect of over 55% in size
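Chicken DT40 Tdp1-/- cells stably complemented with human TDP1 were seeded at 400 cells/well in medium containing 20 nM camptothecin, exposed to pin-transferred compounds, and grown at 37 °C for at least 48 hr. Viability was read as ATP luminescence.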
IL1B secr inh = inhibitors of inflammasome signaling (IL-1 beta secretion) | 360,000 compounds, 4.7% hits | activity change, % at 57.5 µM | THP-1 LPS/ATP IL-1B secretion, AlphaLISA, 16 h; active compounds read low | AID 743279; in the data active = activity change below about -50%; inconclusive = mostly about -30% to -49%; note: % is set by controls: 0 for no effect and ±100 for the full control effect
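THP-1 cells pretreated 1 hr with compounds (up to 57.5 uM final), then stimulated with LPS (250 ng/mL final) plus ATP (1.25 mM final); secreted IL-1B measured by AlphaLISA after 16 hr, decreased signal indicating inhibition.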
TDP1 cell noCPT = qHTS for Inhibitors of human tyrosyl-DNA phosphodiesterase 1 (TDP1): qHTS in cells in absence of CPT | 420,000 compounds, 15% hits | DT40 Tdp1-/- hTDP1 cells, no CPT, ATP luminescence, 48 h | AID 686978, 2013 | Potency, µM (top dose mostly 46.2 µM), for inactives: at the top dose activity change, negative = growth inhibition, actives largely listed as inhibitors; note: potency is the fitted concentration of half-maximal effect; % is set by controls: 0 for no effect and ±100 for the full control effect; nearly all actives have a fitted effect of over 55% in size
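Cells were dispensed at 400 per well, compounds added by pin tool, plates incubated ≥48 hr at 37 °C, then CellTiter-Glo added for 30 min at room temperature before luminescence reading. Line: DT40 Tdp1-/- complemented with hTDP1; camptothecin omitted.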
TDP1 block = blocks human tyrosyl-DNA phosphodiesterase 1. Potency, µM (series often up to 130 µM), inactives show top-dose activity change, negative = inhibition, usual class: inhibitors. recombinant TDP1, AlphaScreen DNA substrate cleavage. AID 485290. 350,000 compounds, 0.28% hits; note: potency is the fitted concentration of half-maximal effect; % is set by controls: 0 for no effect and ±100 for the full control effect; nearly all actives have a fitted effect of over 40% in size
Target sequence (Q9NUW8 whole entry, looked up): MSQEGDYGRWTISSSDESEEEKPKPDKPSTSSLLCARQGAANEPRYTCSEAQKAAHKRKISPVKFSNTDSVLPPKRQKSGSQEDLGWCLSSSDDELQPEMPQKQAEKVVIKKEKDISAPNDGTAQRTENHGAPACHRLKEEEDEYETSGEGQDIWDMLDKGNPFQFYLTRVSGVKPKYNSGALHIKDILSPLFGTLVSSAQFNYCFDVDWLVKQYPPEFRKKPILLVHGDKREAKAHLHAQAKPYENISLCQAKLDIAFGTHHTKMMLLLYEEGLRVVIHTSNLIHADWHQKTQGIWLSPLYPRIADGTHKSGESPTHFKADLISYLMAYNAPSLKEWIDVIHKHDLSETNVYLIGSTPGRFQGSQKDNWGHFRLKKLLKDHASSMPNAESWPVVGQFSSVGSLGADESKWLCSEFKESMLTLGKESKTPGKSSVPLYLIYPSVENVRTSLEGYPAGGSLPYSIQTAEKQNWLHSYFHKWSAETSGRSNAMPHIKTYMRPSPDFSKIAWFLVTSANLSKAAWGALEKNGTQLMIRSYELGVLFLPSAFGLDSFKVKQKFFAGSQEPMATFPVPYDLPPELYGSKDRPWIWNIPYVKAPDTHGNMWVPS
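Compounds were preincubated with Tdp1 (1 nM final) for 15 min at room temperature before substrate (15 nM final) started a 5 min reaction; beads (10 ug/ml final) were then added for 10 min before AlphaScreen detection.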
TGFb SMAD3 inh = inhibitors of TGF-b signaling. HepG2 CAGA-GFP TGF-b/SMAD3 reporter, GFP fluorescence, 18 h; TGF-beta stimulated, 500 pg/mL final. 410,000 compounds, 1.2% hits. AID 588855. Potency, µM (titrated, usually from 46.1 µM), without a hit: at the top dose activity, negative = inhibition, most hits filed as inhibitors; note: potency is the fitted concentration of half-maximal effect; % is set by controls: 0 for no effect and ±100 for the full control effect; nearly all actives have a fitted effect of over 65% in size
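TGF-beta reporter screen: HEPG2 CAGA-GFP, 1% FBS, 500 pg/mL TGF-beta final, 18 h; per-cell GFP summed per well; curves fitted and categorized by class.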
The depositor's hits bear a star; u = inconclusive; x = no result given; [ ] = dose if it differs, or a comment. Only some compounds are listed: those with a hit (about 18% of all), similar ones and a draw of the others. Unless noted, calls come from the whole dose curve; as a rule, active = well fitted curve in the direction sought with a large enough effect; inconclusive = small, poorly fitted or top-dose-only effect, or another doubt; inactive = no such curve, though single readings can be large; an effect the other way counts as inactive or inconclusive.

SMILES	HepG2 tox	TDP1 cell CPT	IL1B secr inh	TDP1 cell noCPT	TDP1 block	TGFb SMAD3 inh
COc1ccc(-c2cc(C(F)(F)F)nc(N3CCN(C)CC3)n2)cc1	-51.9%	u	-65.0*	16.4µM*	-0.5%	1.8%
COc1cc(CC(=O)N(C)CC(=O)Nc2cc(C)ccc2C)cc(OC)c1OC	-1.5%	1.5%	46.6	-4.5%	9.3%	14.5%
O=C(CCCN1C(=O)/C(=C/c2ccccc2)SC1=S)Nc1ccccc1O	-19.4%	u	-93.0*	u	3.7%	-22.2%
CCc1ccc(N2C(=O)CSC23C(=O)N(Cc2cccc(OC)c2)c2ccccc23)cc1 (stereo not drawn)	-2.9%	x	x	x	5.6%	14.7%
CCn1c2c(c(=O)n3ncc(C(=O)Nc4cccc(Cl)c4C)c13)CN(Cc1ccc(OC)cc1)CC2	-23.7%	20.6µM*	x	u	6.5%	-6.1%
CC(C)Cn1c(-c2ccc(S(=O)(=O)N3CCCC3)cc2)csc1=Nc1ccccc1	-5.3%	5.8µM*	x	3.26µM*	9.7%	-22.1%
O=C(CSc1nnc(-c2cc3ccccc3cc2O)n1Cc1ccco1)c1ccc(F)cc1	-36.8%	13µM*	-14.3	16.4µM*	1.2%	u
Brc1ccc(NC(c2ccccc2)c2ccncc2)cc1 (stereo not drawn)	-22.9%	-18.5%	-2.8	u	x	-19.9%
COc1ccc(C2Nc3ccccc3C(=O)N2Cc2ccco2)cc1COc1c(C)cccc1C (stereo not drawn)	-73.4%	2.51µM*	x	5.01µM*	0.0%	u
COc1ccc(S(=O)(=O)NCCc2sc(-c3ccccc3)nc2C)cc1F	-20.2%	x	x	x	5.5%	1.8%
O=C(Nc1ccc(Cl)c(S(=O)(=O)N2CCCCC2)c1)c1ccncc1	-22.6%	14.6µM*	-5.0	13µM*	-6.3%	-24.3%
Cc1cc(C)n(Cc2ccc(C(=O)N/N=C/c3ccc(-c4ccc([N+](=O)[O-])cc4)o3)o2)n1	-44.2%	u	-0.5	10.3µM*	x	0.0%
COC(=O)c1ccc(NC(=O)CSC2=Nc3ccccc3C3CC=NN23)cc1 (stereo not drawn)	-14.4%	23.1µM*	0.7	23.1µM*	4.2%	-5.2%
COc1ccccc1/C=C/CN1CCC(Oc2cc(C(=O)NC3CC3)ccc2OC)CC1	20.3%	u	-8.4	2.06µM*	5.6%	27.3%
COc1cc(NC(=O)CCNC(=O)N2CC(=O)Nc3ccccc32)cc(OC)c1OC	-12.3%	8.3%	1.7	3.8%	x	-4.1%
Cc1ccccc1C1=CCN(c2ncc(NC(=O)c3ccc(Cl)cc3)cc2C(=O)O)CC1	-0.3%	u	x	23.1µM*	-6.4%	-0.3%
CC(Oc1ccccc1F)C(=O)NNC(=O)c1cc2ccccc2o1 (stereo not drawn)	-4.5%	7.4%	37.5	10.1%	2.7%	u
COc1cccc(CNC(=O)C(C)n2ccc3cc(S(=O)(=O)N4CCCC4)ccc32)c1 (stereo not drawn)	-2.3%	u	-0.1	-28.7%	4.0%	-2.1%
CCOc1cc(C(=O)Nc2ccc(-c3nc4cc(C)ccc4o3)cc2)cc(OCC)c1OCC	-25.8%	11.6µM*	x	9.2µM*	5.8%	-8.1%
CC1CC(C)CN(CCCNC(=O)c2ccc3c(c2)ncn3C2CCCC2)C1 (stereo not drawn)	2.0%	-0.6%	-4.0	8.7%	9.4%	3.4%
COc1ccc(-c2nc3scc(CCNS(=O)(=O)c4ccc(F)c(C(F)(F)F)c4)n3n2)cc1OC	-19.4%	14.6µM*	x	13µM*	5.2%	-16.0%
CCCCN(Cc1ccccc1)S(=O)(=O)c1cc(Br)cc2c1N(C(C)=O)C(C)C2 (stereo not drawn)	2.8%	16.4µM*	-19.4	13µM*	2.3%	u
O=c1[nH]c2ccc(Br)cc2o1	9.1%	-0.4%	19.0	-16.4%	x	21.1%
O=C(Nc1ccc(Cl)c(Cl)c1)c1ccc2c(c1)OCO2	-10.4%	13.5%	-7.0	u	-0.7%	-2.2%
COc1cc(C(=S)N2CCCCC2)ccc1OCC(=O)Nc1ccc(F)cc1	-4.9%	u	-25.4	u	4.5%[56.1 µM]	-3.7%
SMILES	HepG2 tox	TDP1 cell CPT	IL1B secr inh	TDP1 cell noCPT	TDP1 block	TGFb SMAD3 inh
Cc1ccc(SCCCCN2CCNCC2)cc1	-2.2%	20.6µM*	-0.8	u	0.0%	-0.5%
Cc1ccc(C(=O)NNc2nc3ccccc3nc2C(F)(F)F)cc1	-56.6%	u	1.9	23.1µM*	1.0%	-10.3%
NC(=S)N/N=C/c1ccccc1OC(=O)/C=C/c1ccccc1	3.98µM*	5.17µM*	u	0.517µM*	6.2%	7.08µM*
O=C(NCc1ccccn1)c1ccc2c(c1)N(Cc1ccccc1)CCS2	-18.4%	u	-23.8	u	5.6%	20.1%
Cc1cc2c(cc1C)C(c1ccccc1OC(C)C)CC(=O)N2 (stereo not drawn)	-47.9%	u	-9.9	u	5.1%	u
COc1ccc(CNC(=O)c2cc(-c3ccc(OC)c(OC)c3)nc3n[nH]c(-c4ccc(C)cc4)c23)cc1	-23.1%	5.8µM*	x	5.17µM*	4.4%	0.0%
CCN(CC1CCCN(CCc2cccc(F)c2)C1)C(=O)c1cc(C)oc1C (stereo not drawn)	-30.2%	u	u	u	6.2%	-2.0%
COc1ccc(Cc2nnc(NC(=O)C3CCN(C(=O)c4ccco4)CC3)s2)cc1	2.1%	1.7%	14.2	u	0.0%	-21.0%
COc1cccc(/C=N/Nc2ccc(S(=O)(=O)O)cc2)c1O	0.7%	1.5%	8.6	5.0%	u	-18.7%
O=C1CCC[C@@H]2[C@@H](Cc3ccccc3)[C@@H](Nc3ccccc3)C[C@@H]3CCN1[C@@H]32	-8.1%	u	x	11.2µM*	x	u
Cc1ccc(S(=O)(=O)N2CCCCC2)cc1NC(=O)COC(=O)c1ccc(=O)[nH]c1	-3.2%	-24.2%	0.0	-11.5%	1.9%	0.5%
